According to PubChem BioAssay (NCI):
This is part of a sample that, as a whole, favours compounds with a hit. Of some 83,000 tested, about 20% had one in any assay.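 Treatment: one concentration, 48 hours, 96-well format. Scoring: percent growth, with anything below 10 considered active.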 A number with no mark means an inactive call. Calls of active or inactive are those of the source.

System: HCT-15 colon
Assay: NCI-60 one-dose screen, 48 h (100 = growth as untreated, 0 = no growth, -100 = all killed)
Details: 10 µM unless noted
Experimental: Growth inhibition of the HCT-15 human tumor cell line is measured as a screen for anti-cancer activity. Cells are grown in 96 well plates and exposed to the test compound for 48 hours. Compounds are tested at a single concentration, which is 10^-5 M for most compounds. The reported endpoint is percent growth (GI% or GIPRCNT), where numbers from 0 - 100% represent growth inhibition, and numbers from -100% - 0 represent cell death. For example, a value of 40 represents 60% growth inhibition. A value of 0 means no net growth occurred over the course of the experiment. A value of -40 indicates 40% of cells at the beginning of the experiment died by the end of the experiment. A value of -100 means all cells are dead at the end of the experiment.
NCI-60 Human Tumor Cell Lines Screen was performed using the standard one-dose NCI protocol, which is described in more detail at https://dtp.cancer.gov/discovery_development/nci-60/default.htm.
Compounds with GIPRCNT values below 10 were considered active. Activity score was based on GIPRCNT using the following formula: […]
Score is 0 for GIPRCNT values of 100 or above, 50 for GIPRCNT values of 0, and 100 for GIPRCNT values of -100.

SMILES | growth
O=C(CSc1nc2ccccc2[nH]1)NCc1ccccc1 | 105%
O=C1OC(Cc2ccccc2)C1c1ccccc1 (stereo not given) | 101%
O=C(/C=C(O)/C=C/c1ccc(SC(F)(F)F)cc1)/C=C/c1ccc(SC(F)(F)F)cc1 | 88.5%
CC(C)(C)[Si](C)(C)OC1[C@@H](O[Si](C)(C)C(C)(C)C)[C@@H](CNC(=O)NC(=O)CCl)O[C@H]1n1cnc2c(NC(=O)Nc3ccccc3)ncnc21 (stereo not given in full) | 37.5%
O=C(Nc1cccc(C2=NCCN2)c1)c1ccc(-c2ccc(C(=O)Nc3cccc(C4=NCCN4)c3)cc2)cc1 | 82.6%
CCOC(=O)Oc1c(OC)cc(C(=O)c2ccc(OC)c(OC(=O)CCl)c2OC)cc1OC | 16.6%
CCCCCN1C=C/C(=C\C(=O)N(C)c2ccc(OC(F)(F)F)cc2)c2ccccc21 | 99.8%
O=C1/C=C/[C@@H](O)[C@@H]2C[C@@H](O)C[C@H]2/C=C/CCC[C@H](CCc2ccc3ncccc3c2)O1 | 6.02% (active)
CCOC(=O)C1=C(C)NC(SCc2cc(=O)oc3ccc(F)cc23)=N[C@@H]1c1cccc2ccccc12 | 93%
CCCCCN1C=C/C(=C\C(=O)n2ccc3ccccc32)c2ccccc21 | 98.4%
NC(=NCCCOc1ccc(F)cc1)Nc1ccc(Cl)cc1 | 69.4%
O=C(Cc1ccccc1)NNc1nc(Cl)nc(N2CCN(C(c3ccccc3)c3ccccc3)CC2)n1 | 44.7%
CCCCCN1C=C/C(=C\C(=O)N2CCCc3ccccc32)c2ccccc21 | 102%
CC1(C)CC(=O)C2=C(C1)N(c1ccc(F)cc1F)C(N)=C(C#N)C2c1cc(Br)ccc1F (stereo not given) | 93.8%
CC(=O)N1c2ccccc2NC2=C(C(=O)NC2(C)C)C1c1ccco1 (stereo not given) | 93.1%
COc1ccc(C(=O)c2nc3ccccc3n2CC(=O)c2ccc(Cl)cc2)cc1 | 17.4%
C#Cc1cccc(NC(=O)c2cccc(NC(=O)CCl)c2)c1 | -63.4% [8.25 µM] (active)
CNCCOc1nc2c3cnccc3cc(-c3cc(OC)c(OC)c(OC)c3)c2c2ccncc12 | -6.39% (active)
Cc1nn(-c2ccccc2)c(Cl)c1/C=C/C(=O)c1ccc(F)cc1 | 73.9%
O=[N+]([O-])c1ccc(NC(=S)N/N=C/c2cc3ccccc3n3nnnc23)cc1 | 27.3%

SMILES | growth
C=C1C(=O)O[C@H]2[C@H]1CC/C(CNC(=O)/C=C/c1cccc(OC)c1)=C\CC[C@@]1(C)O[C@@H]21 | -44.7% (active)
CCOC(=O)CC1CSC(N/N=C/c2ccc(-n3cccn3)cc2)=N1 (stereo not given) | 104%
CN[C@@H](C)C(=O)N[C@H]1CCS[C@H]2CC(C)(C)[C@@H](C(=O)N[C@H]3c4ccccc4C[C@H]3OCC#CC#CCO[C@@H]3Cc4ccccc4[C@@H]3NC(=O)[C@H]3N4C(=O)[C@@H](NC(=O)[C@H](C)NC)CCS[C@H]4CC3(C)C)N2C1=O | 109%
CCN(Cc1ccccc1)c1ccc(C=O)cc1 | 91%
O=C(/C=C/c1ccc[nH]1)c1ccc(-n2ccc(C(F)(F)F)n2)c(F)c1 | 85%
O=S(=O)(NCCNc1nccc(-c2c(-c3cccc(O)c3)nc3occn23)n1)c1ccccc1 | 103%
CC1=CCC(OC(=O)C(C)(O)CCC(O)(C(=O)OC2(C)C=CC(O)(C(C)C)CC2)C(C)C)(C(C)C)CC1 (stereo not given) | 103%
O=C(NNc1nc2c(F)cccc2n2cccc12)c1cnccn1 | 26.3%
O=C(CCN1CCCC1)Nc1ccc2c(NCc3ccccc3)c3ccccc3nc2c1 | 20.6%
CNCCn1c(=O)c2cc(OC)c(OC)cc2c2ccc3cc4c(cc3c21)OCO4 | 17.3%
COc1cc(NCCCCCNC(C)(C)C)c2ncccc2c1 | 91.2%
COc1cc2nc(-c3ccc(Cl)cc3)cc(OCCCN3CCCCC3)c2cc1OC | 17.4%
CN1CCN(c2ccc(NC3=C(Cl)C(=O)c4ncccc4C3=O)cc2C(F)(F)F)CC1 | -47% (active)
Nc1n[nH]c2cccc(C#Cc3cccc(C(=O)Nc4cc(CN5CCOCC5)cc(C(F)(F)F)c4)c3)c12 | 31.8%
C[C@H]1[C@H]2[C@H]3CC[C@@H]4[C@@]5(C)CC[C@H](O)C(C)(C)[C@@H]5CC[C@@]4(C)[C@]3(C)CC[C@]23CO[C@]1(C)[C@@H](C(=O)/C=C\c1ccco1)C3 | 106%
C=C1C(=O)O[C@H]2[C@H]1CC/C(COC(=O)NCC(C)c1ccc(CC(C)C)cc1)=C\CC[C@@]1(C)O[C@@H]21 (stereo not given in full) | -59.2% (active)
CCCCCCCCOc1ccc(/C=N/Nc2cc(C)nc3ccc(Br)cc23)cc1 | 21%
CCCCCC(=O)Oc1ccc(/C(=C(\C)c2ccccc2)c2ccc(OCCN3CCCCC3)cc2)cc1 | 58.5%
COc1cc(OC)cc(C(=O)C[n+]2cccc3cc[nH]c32)c1 | 108%
C=C1C(=O)O[C@H]2[C@H]1CC/C(COC(=O)NCCc1c[nH]c3ccc(OC)cc13)=C\CC[C@@]1(C)O[C@@H]21 | -54.7% (active)
